Screens (PubChem)
PostGolgi yeast: growth inhibition of a yeast mutant, post-Golgi transport screen. hit rate 0.9% among 98,000. AID 739. post-Golgi transport phenotypic cell assay. inhibition, % at 10 µM;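 further: yeast cells grown in 1536-well plates; yeast grown about 18 h at 30C before absorbance read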
Cav32 inh: human Cav3.2 channel inhibition, primary screen | hit rate 4% among 100,000 | B-score at 10 µM | Cav3.2-expressing cells, Fluo-4 calcium fluorescence FDSS; hits give low values | AID 449739 | O95180;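 active means single-dose well whose peak fluorescence ratio is a statistical outlier from its plate by either plate-standardised score or position-corrected B-score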
Target sequence (O95180 whole entry, looked up): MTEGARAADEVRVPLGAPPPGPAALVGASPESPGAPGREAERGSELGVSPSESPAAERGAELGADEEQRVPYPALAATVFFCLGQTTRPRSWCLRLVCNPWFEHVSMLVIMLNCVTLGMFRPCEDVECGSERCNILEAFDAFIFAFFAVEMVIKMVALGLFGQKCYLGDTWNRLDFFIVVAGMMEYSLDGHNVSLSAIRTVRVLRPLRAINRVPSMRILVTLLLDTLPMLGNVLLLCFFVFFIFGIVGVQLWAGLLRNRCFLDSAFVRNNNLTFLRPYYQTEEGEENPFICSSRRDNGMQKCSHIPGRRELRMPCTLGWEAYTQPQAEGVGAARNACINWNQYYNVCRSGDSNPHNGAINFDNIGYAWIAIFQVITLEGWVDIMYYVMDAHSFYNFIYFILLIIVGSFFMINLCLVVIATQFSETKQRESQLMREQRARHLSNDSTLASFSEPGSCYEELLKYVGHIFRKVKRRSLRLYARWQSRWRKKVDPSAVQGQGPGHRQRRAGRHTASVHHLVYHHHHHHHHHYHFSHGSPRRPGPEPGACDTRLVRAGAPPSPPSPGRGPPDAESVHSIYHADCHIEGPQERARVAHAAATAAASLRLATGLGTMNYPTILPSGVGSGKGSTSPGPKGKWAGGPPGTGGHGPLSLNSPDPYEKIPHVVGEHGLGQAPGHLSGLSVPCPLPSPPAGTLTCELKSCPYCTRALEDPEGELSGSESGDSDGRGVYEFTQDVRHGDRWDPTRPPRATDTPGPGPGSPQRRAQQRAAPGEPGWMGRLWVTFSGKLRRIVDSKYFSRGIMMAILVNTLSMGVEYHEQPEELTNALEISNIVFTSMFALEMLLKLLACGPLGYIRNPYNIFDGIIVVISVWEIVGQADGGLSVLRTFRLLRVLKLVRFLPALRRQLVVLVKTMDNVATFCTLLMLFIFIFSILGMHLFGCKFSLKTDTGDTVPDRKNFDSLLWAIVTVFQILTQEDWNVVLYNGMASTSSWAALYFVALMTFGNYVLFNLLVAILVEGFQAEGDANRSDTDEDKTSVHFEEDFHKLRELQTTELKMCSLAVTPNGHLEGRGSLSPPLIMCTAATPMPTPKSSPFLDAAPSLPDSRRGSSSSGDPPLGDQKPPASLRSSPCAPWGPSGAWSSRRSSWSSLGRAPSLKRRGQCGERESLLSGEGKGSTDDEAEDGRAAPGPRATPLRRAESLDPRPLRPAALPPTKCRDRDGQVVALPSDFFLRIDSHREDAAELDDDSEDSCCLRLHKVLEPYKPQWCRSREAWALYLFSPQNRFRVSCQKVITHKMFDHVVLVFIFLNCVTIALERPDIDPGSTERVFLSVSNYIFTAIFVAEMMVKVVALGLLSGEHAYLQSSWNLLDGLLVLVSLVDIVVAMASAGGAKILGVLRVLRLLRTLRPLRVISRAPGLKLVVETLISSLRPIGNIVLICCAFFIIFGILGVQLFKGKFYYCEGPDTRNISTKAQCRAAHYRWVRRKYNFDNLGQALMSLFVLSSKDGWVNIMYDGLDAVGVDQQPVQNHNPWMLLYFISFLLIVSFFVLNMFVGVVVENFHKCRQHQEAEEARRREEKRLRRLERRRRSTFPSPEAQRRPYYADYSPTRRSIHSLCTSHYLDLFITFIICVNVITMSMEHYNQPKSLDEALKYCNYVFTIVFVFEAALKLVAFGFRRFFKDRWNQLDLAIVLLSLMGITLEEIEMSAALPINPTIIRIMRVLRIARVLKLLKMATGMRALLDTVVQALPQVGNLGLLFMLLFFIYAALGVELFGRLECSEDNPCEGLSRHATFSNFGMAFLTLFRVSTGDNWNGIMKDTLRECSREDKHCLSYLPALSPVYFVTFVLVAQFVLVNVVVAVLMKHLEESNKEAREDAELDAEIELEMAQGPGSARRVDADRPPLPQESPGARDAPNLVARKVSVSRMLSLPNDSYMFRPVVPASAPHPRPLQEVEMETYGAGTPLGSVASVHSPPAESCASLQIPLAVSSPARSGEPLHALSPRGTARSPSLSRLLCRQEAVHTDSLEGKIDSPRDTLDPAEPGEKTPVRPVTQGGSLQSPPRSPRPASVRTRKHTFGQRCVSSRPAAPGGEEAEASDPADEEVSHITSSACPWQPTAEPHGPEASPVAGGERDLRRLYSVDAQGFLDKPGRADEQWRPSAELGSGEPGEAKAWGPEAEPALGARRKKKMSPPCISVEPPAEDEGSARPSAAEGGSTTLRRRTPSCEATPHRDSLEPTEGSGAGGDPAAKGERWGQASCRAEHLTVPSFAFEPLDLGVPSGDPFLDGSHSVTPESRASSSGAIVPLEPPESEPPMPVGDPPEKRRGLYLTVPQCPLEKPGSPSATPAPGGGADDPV
Pyk2 oligo antag: antagonists of human Pyk2 oligomerization; hit rate 0.83% among 99,000; z-score (the deposit names both 25 µM and 10 µM); Q293 cells, Pyk2 FERM NanoBiT luminescence; hits give low values;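 active means Z-score of -3 or lower, scaled per plate to the spread of control and sample wells; inactive means z-score above -3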;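 further: negative z-score means lost luminescence so less FERM oligomerization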
PostGolgi ctrl: inhibits growth of the yeast control strain | efflux-deficient yeast background strain, growth absorbance A615, 16 h | inhibition, % at 10 µM | hit rate 5% among 98,000 | AID 738
An asterisk follows results filed as active; . = not tested or not shown. Only some compounds are listed: those with a hit (about 8% of all), similar ones and a draw of the others. Unless noted, no stated cut-off is given here; in the data, active means inhibition above about 30%; inactive means the rest.

SMILES | PostGolgi yeast | Cav32 inh | Pyk2 oligo antag | PostGolgi ctrl
COc1ccc(Cc2nnc(SCC(=O)N3CCN(c4ccccc4)CC3)o2)cc1 | 4 | -0.32 | 1.2 | 36*
CCN(CC)S(=O)(=O)c1ccc(C(=O)NCc2nnc(SCC(=O)OC)n2C)cc1 | 1 | -3.8* | -0.34 | 8
Cc1c(Cl)cccc1NC(=S)NN1CCOCC1 | 2 | 1 | 0.54 | 7
S=C(NCCc1ccccc1)Nc1ccc(Cl)cc1Cl | -10 | -5.1* | -1.4 | 4
Cc1cc(C)nc(/N=C2\NC(=O)CC(C(=O)O)N2CCc2c[nH]c3ccccc23)n1 (stereo not given) | 1 | 0.9 | . | 3
Cc1ccc(-c2nnn(CC(=O)N3CCCc4ccccc43)n2)cc1 | -12 | -4.7* | -1 | 9
O=C(CCSc1ccccc1)Nc1ccc(OCc2ccccc2)cc1 | -6 | -0.29 | 0.45 | 12
CCC(C)NC(=O)CC(NS(=O)(=O)c1ccc(Cl)cc1)c1ccco1 (stereo not given) | 15 | -0.015 | 0.44 | 4
C=CCOC(=O)C1=C(C)NC(SC)=C(C#N)C1c1cccs1 (stereo not given) | 7 | -2.2 | -2.4 | 20
O=S(=O)(c1ccccc1)c1cnn(-c2ccccc2)c1-c1ccc(Cl)cc1 | 6 | -3.9* | -2.1 | 39*
CCCCNS(=O)(=O)c1ccc(OC)c(C)c1 | . | -1.2 | -0.19 | .
CCOc1ccc(NC2c3ccccc3C(=O)N2Cc2ccco2)cc1 (stereo not given) | 7 | -4.7* | . | 6
CCOC(=O)N1CCN(C(=O)C2CCCN(S(=O)(=O)c3cccnc3)C2)CC1 (stereo not given) | 1 | -0.083 | . | 4
O=C(CSc1nc2ccccc2[nH]1)N1CCN(c2ccc(F)cc2)CC1 | -4 | -2.2 | 0.84 | -1
O=C(CSc1ncn[nH]1)N(C1CCCCC1)C1CCCCC1 | -2 | -1.1 | -0.8 | -1
Clc1ccc(Cc2nn3c(Cn4nnc5ccccc54)nnc3s2)cc1 | -3 | -1.7 | 0.15 | 30
NC(=O)NC(CCC(=O)O)C(=O)O (stereo not given) | . | -0.37 | . | .
O=C1CC(SCc2nc3ccccc3[nH]2)C(=O)N1c1ccc(Cl)cc1 (stereo not given) | 0 | -4.9* | 0.09 | 5
CC1=C[C@@H](C)[C@@H](c2ccccc2)OC1=O | . | 0.56 | . | .
O=C1c2ccccc2C(=O)N1CSc1nnc2c3ccccc3n(CCc3ccccc3)c2n1 | 8 | 0.011 | 1.4 | 8
COc1ccc(-c2oc(NC(=O)CCl)c(C#N)c2-c2ccc(OC)cc2)cc1 | 28 | 0.69 | -0.63 | 50*
CCC1(C)Cc2ccccc2-c2nc(NCCCO)n(-c3ccccc3)c(=O)c21 (stereo not given) | 3 | -1.9 | -0.37 | 16
CN1CC(c2ccccc2)C2(SC(=S)N(Cc3ccco3)C2=O)C12C(=O)Nc1ccccc12 (stereo not given) | 13 | -4.7* | -2.9 | 30
O=C(Nc1ccn(Cc2c(F)c(F)cc(F)c2F)n1)c1ccc(COc2cc(Cl)ccc2Cl)o1 | 13 | -2.6 | 0.16 | -1
C[C@@H]1CCC[C@@]2(O[C@@H](CCO)C[C@H](O)[C@H]2O)O1 | . | 0.074 | . | .
SMILES | PostGolgi yeast | Cav32 inh | Pyk2 oligo antag | PostGolgi ctrl
N[C@@H](Cc1ccc(O)cc1)c1nnc([C@H](CO)NC(=O)C2CCNCC2)o1 | . | -0.66 | . | .
O=C(Nc1cccc(O)c1)c1cc(S(=O)(=O)N2CCCC2)ccc1Cl | 1 | . | 1.3 | 4
Cc1cccc(-c2nnc(-c3cccc(NC(=O)Cc4cccs4)c3)o2)c1 | 81* | -3.2 | -1.9 | 26
c1cncc(-c2nc(-c3cccs3)cs2)c1 | -1 | 0.063 | 1.5 | 11
CCOc1ccc(-c2nnc(-c3ccccc3)o2)cc1 | . | -2.9* | 0.35 | .
CCCCC(c1nnnn1C1CCCC1)N1CCN(C2CCCCC2)CC1 (stereo not given) | -2 | -1.2 | 0.39 | 6
Cc1cccc(NC(=O)N(C)Cc2cccs2)c1 | -8 | -0.27 | 0.53 | 3
c1ccc(Nc2nc(N3CCOCC3)nc(N3CCOCC3)n2)cc1 | 4 | . | 1.6 | 32*
O=C(Cc1ccccc1)Nc1nc2ccccc2[nH]1 | 3 | 0.14 | 0.35 | 25
O=C(CSc1n[nH]c(-c2ccc(S(=O)(=O)N3CCCCC3)cc2)n1)Nc1nccs1 | 15 | -0.52 | -2.7 | -3
Cc1cc(C)c(C)c(S(=O)(=O)NCc2ccco2)c1C | -4 | -3 | . | 34*
COC(=O)NCC12CC3CC(C1)CC(CNC(=O)OC)(C3)C2 | 0 | 0.11 | -0.63 | 33*
Cc1nn(Cc2ccc(Cl)c(Cl)c2)c(C)c1NC(=O)c1cc(-c2ccco2)on1 | 5 | -5.7* | -0.27 | 11
Nn1c(SCC(=O)Nc2ccccc2)nnc1-c1cccnc1 | 1 | 0.34 | 0.4 | 9
O=C(NCC1COc2ccccc2O1)C1CCCN(S(=O)(=O)c2cnc[nH]2)C1 (stereo not given) | . | -0.5 | . | .
COc1cccc(CN2CCN(C(=O)c3cccc4ccccc34)CC2)c1OC | 8 | -4.5* | 0.68 | 5
N#Cc1c(C(F)(F)F)cc(-c2ccccc2)nc1SCc1nc(N)nc(N2CCOCC2)n1 | -2 | -0.96 | -2.5 | 45*
O=C(c1ccc(Br)o1)N1CCN(c2ncccn2)CC1 | -1 | 0.4 | -0.55 | -3
CCOC(=O)NC1(C(F)(F)F)C(=O)N(Cc2ccccc2)C2=C1C(=O)CC(C)(C)C2 (stereo not given) | 8 | 3.2 | 0.23 | 13
CCCCOc1ccccc1NC(=O)CSc1nnnn1C(C)(C)C | -6 | -4.3 | -1.6 | 20
O=c1[nH]c2ccc(Cl)cc2c(-c2ccccc2)c1N1CCN(c2ccccn2)CC1 | 31* | -0.36 | 0 | 82*
CCOCN(C(=O)Cn1c(COC)nc2ccccc21)c1c(C)cccc1CC | -3 | -3.3* | 0.06 | 27
COc1cccc(Cn2c(C3CC3)nc3ccc(NC(=O)c4ccco4)cc3c2=O)c1 | 3 | -1.6 | . | 31*
OC1CCN(c2c3c(nc4cc(-c5ccc(F)cc5)nn24)CCC3)CC1 | 2 | -0.057 | -0.11 | 49*
COc1ccc(Cc2noc(COc3ccc(Cl)cc3)n2)cc1 | -5 | -2.6 | -0.05 | 27
SMILES | PostGolgi yeast | Cav32 inh | Pyk2 oligo antag | PostGolgi ctrl
C=CCCCN(Cc1ccccc1)S(=O)(=O)c1ccccc1Br | . | -3.7* | . | .
Cc1nc(SCC(=O)N2CCCc3ccccc32)c2oc3ccccc3c2n1 | -2 | -3.3 | -2 | 41*
CCOc1ccc(NC(=O)CN(c2cccc(C(F)(F)F)c2)S(C)(=O)=O)cc1 | -6 | -3.8* | -0.6 | 7
CCCNc1nc(N)nc(-c2cc(Cl)ccc2OC)n1 | 2 | -0.57 | 0 | 14
Cc1cccc(C)c1Nc1nnc(SCC(=O)c2ccc3c(c2)NC(=O)CO3)s1 | . | . | 0.5 | .
COc1ccccc1NC(=O)Cc1noc(CSc2cccc[n+]2[O-])n1 | -6 | 1.3 | 0.32 | 18
CC(=O)OCCNC(=O)Cn1cnc2c1c(=O)n(C)c(=O)n2C | -1 | 1.6 | 0.98 | 6
COC(=O)C1=C(N)Oc2cc(C)n(CC3CCCO3)c(=O)c2C1c1ccc(Cl)cc1 (stereo not given) | 5 | -3.1* | -2.1 | 6
Cn1cccc1Cc1nnc(SCC(=O)Nc2ccc(F)cc2)n1CCc1ccccc1 | 4 | -7.4* | . | 23
Cc1cc(N)c(-n2cc3c(=O)n(C)c(=O)n(C)c3c2)cc1C | 4 | 2 | -0.41 | 32*
COc1ccc(CCNc2nc(N3CCCCC3)nc(N3CCCCC3)n2)cc1OC | 4 | -6.7* | -1.2 | 32*
